# Bioassay records deposited in PubChem BioAssay by National Center for Advancing Translational Sciences (NCATS).
# Hits are enriched below; roughly 19% of the tested compounds scored in any of these assays.
# DT40 TDP1 CPT – DT40-hTDP1 cell growth loss with CPT; actives 12% (n = 420,000); Potency, µM (highest dose often 46.2 µM), without a hit: top-dose activity change, negative = growth inhibition, most hits filed as inhibitors; AID 686979; chicken DT40 Tdp1-/-;hTDP1 cells + 20 nM CPT, ATP luminescence, 48 h; also: nearly all actives have a fitted effect of over 55% in size
#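 Cell growth measured by CellTiter-Glo luminescence after a minimum 48 h, 37 C compound exposure with 20 nM CPT in Tdp1-knockout DT40 cells stably expressing hTDP1, seeded 400/well; qHTS titration format.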
# DT40 TDP1 no CPT – qHTS for Inhibitors of human tyrosyl-DNA phosphodiesterase 1 (TDP1): qHTS in cells in absence of CPT | DT40 Tdp1-/- hTDP1 cells, no CPT, ATP luminescence, 48 h | Potency, µM (doses to about 46.2 µM), for the others: at the highest dose activity change, negative = growth inhibition, actives largely listed as inhibitors | actives 15% (n = 420,000) | AID 686978, 2013; also: nearly all actives have a fitted effect of over 55% in size
#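 Growth of hTDP1-complemented DT40 Tdp1-knockout cells is measured by ATP luminescence after at least 48 hr compound exposure at 37 °C, with DMSO substituting for the 20 nM CPT used in the parallel screen.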
# HT1080NT lethal – kills 2HG-producing HT-1080-NT fibrosarcoma cells | HT-1080-NT fibrosarcoma viability, CellTiter-Glo ATP luminescence, 48 h | Potency, µM (doses to about 46.1 µM), for inactives: at the top dose activity, negative = less viability, actives largely listed as cytotoxic | actives 1.6% (n = 360,000) | AID 686970;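 also: NT is the 2HG producing partner of a matched IDH1 knockdown line; 0% = DMSO-treated cells and -100% = media-only wells without cells; nearly all actives have a fitted effect of over 55% in size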
#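 Viability of the 2HG-overproducing fibrosarcoma line after 48 hours of compound exposure at 37 degrees C was determined by luminescence with CellTiter-Glo, and concentration-effect curves were then fitted and categorized.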
# HT1080 IDH1KD tx – HT-1080 IDH1 knockdown cell toxicity (counter line); AID 686971; actives 2% (n = 360,000); HT-1080 IDH1 knockdown viability, ATP luminescence, 48 h; Potency, µM (top dose mostly 46.1 µM), inactives show at the highest dose activity, negative = toxicity, most hits filed as cytotoxic;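 also: 0% = DMSO wells and -100% = cell-free medium wells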
#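 IDH1KD HT-1080 cells, 750/well, RPMI + 5% FBS; compound pinned after 2 h settling; 48 h, 37 °C; CellTiter-Glo luminescence; % activity normalised to DMSO and no-cell wells; curves fitted, classed by r2 and efficacy.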
# KB-V1 cytotox – KB-V1 MDR subline cytotoxicity | actives 3.4% (n = 400,000) | Potency, µM (series often up to 46.1 µM), most hits filed as cytotoxic | AID 1347076 | KB-V1 MDR cells viability, CellTiter-Glo, 72 h; also: nearly all actives have a fitted effect of over 60% in size
#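 Readout: CellTiter-Glo luminescence, 10 min after addition. Cells: KB-V1 MDR subline, 72 h at 37 degrees C with compound. Analysis: corrected, normalized data fitted to concentration-effect curves.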
# KB-3-1 tox – kills parental KB-3-1 adenocarcinoma cells. Potency, µM (top dose mostly 46.1 µM), actives largely listed as cytotoxic. AID 1347075. actives 1.4% (n = 400,000). KB-3-1 viability, CellTiter-Glo ATP luminescence, 72 h; also: nearly all actives have a fitted effect of over 60% in size
#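 Cytotoxicity in the drug-sensitive parental line KB-3-1 was scored as loss of CellTiter-Glo luminescence following 72 h incubation with compound. Values come from curve fitting of normalized concentration-response data.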
# Active calls of the source: *; i = inactive; ? = inconclusive; . = no result shown; [ ] = dose if it differs, or a comment. Calls follow the shape of the dose curve; as a rule, active = well fitted curve in the direction sought with a large enough effect; inconclusive = small, poorly fitted or top-dose-only effect, or another doubt; inactive = no such curve, though single readings can be large; an effect the other way counts as inactive or inconclusive. Unless noted, % is scaled to controls: 0 for no effect and ±100 for the full control effect; potency is read from the fitted curve at half-maximal effect.
SMILES,DT40 TDP1 CPT,DT40 TDP1 no CPT,HT1080NT lethal,HT1080 IDH1KD tx,KB-V1 cytotox,KB-3-1 tox
CN1CCN(C(=O)C2CCC(CNS(=O)(=O)c3cccc4cccnc34)CC2)CC1 (stereo not drawn),7%,-4%,0%,2%,i,i
CCCc1ccc(C(=O)NNc2cc(Cl)ccc2Cl)cc1,?,23µM*,?,?,i,i
O=C1CN(C(=O)COc2ccc(Br)cc2Br)c2ccccc2N1,4%,2%,11%,14%,i,i
Cn1ncc([N+](=O)[O-])c1C(=O)NC1CCCCC1,-6%,-12%,-1%,-3%,i,i
Cc1ccc(C(c2nnnn2CS(=O)(=O)c2ccc(C)cc2)N2CCCC2)cc1 (stereo not drawn),-27%,1%,10%,7%,i,i
CCOC(=O)N1CCN(C(=O)CN(c2ccc(Cl)c(C(F)(F)F)c2)S(C)(=O)=O)CC1,-1%,-25%,-2%,-1%,23µM*,i
CCN(CC)c1ccc(C=Nc2ccc(C#N)cc2)c(O)c1,1%,0%,0%,-7%,i,i
O=C(OCc1ccccc1)N(CCF)c1cn(Cc2ccccc2)c(=O)n(Cc2ccccc2)c1=O,?,?,-7%,0%,i,i
COc1ccc(NC(=O)c2c(NC(=O)COc3ccccc3)sc3c2CCCCC3)cc1,-1%,-7%,.,.,i,i
CN(C)CC(=O)c1ccc(-c2ccccc2)cc1,-2%,-5%,6%,?,?,i
COCCCNC(=O)c1sc2ncn(CC(=O)Nc3ccc(C)c(Cl)c3)c(=O)c2c1C,?,21µM*,-4%,-22%,i,i
CCOc1ccc(NC(=O)CN(C)C(=O)c2ccc(N3CCCCCC3)c([N+](=O)[O-])c2)cc1OCC,?,23µM*,4%,0%,?,i
CCCCN1CC(COCc2ccccc2)Oc2cccc(NCc3ccc(OC)cc3)c2S1(=O)=O (stereo not drawn),?,?,2%,7%,i,i
O=C1c2ccccc2S(=O)(=O)c2cc(N3CCOCC3)ccc21,12µM*,21µM*,-1%,-8%,?,?
O=C(Nc1cccc(Cl)c1)c1c(NC(=O)C(F)(F)F)sc2c1CCCC2,6.5µM*,3.3µM*,.,.,12µM*,?
COc1cc(C=NNC(=S)Nc2ccc(S(=O)(=O)N3CCCCC3)cc2)cc(OC)c1OC,16µM*,8.2µM*,-9%,-4%,i,i
CCCNC(=O)c1cc(C2CCCCN2C(=O)c2ccc3ccccc3c2)on1 (stereo not drawn),?,?,-1%,18%,i,i
Cc1ccc(C)c(CN2C(=O)c3ccccc3S(=O)c3ccc(C(=O)NCCCN4CCCC4)cc32)c1 (stereo not drawn),?,?,?,?,i,i
CCS(=O)(=O)N1CC(=O)N(c2cccc(Cl)c2)C(C)(C(=O)NC2CCCCCC2)C1 (stereo not drawn),-17%,6%,.,.,.,.
COc1ccccc1/C=C/C(=O)c1c2c(c(C)[nH]c1=O)CCCC2,?,?,4.5µM*,?,?,i
Cc1ccc(S(=O)(=O)N2CCN(C)CC2)c(C)c1N(C)S(=O)(=O)c1ccc(Cl)cc1,?,23µM*,-11%,-23%,i,?
Cc1ccc(C(=O)OCC(=O)NCc2ccccc2)cc1S(=O)(=O)N1CCCCC1,15µM*,?,-1%[9.24 µM],1%,?,i
O=C(c1ccco1)N1CCN(S(=O)(=O)Cc2ccccc2Cl)CC1,-15%,0%,-12%,12%,i,?
CCOP(=O)(c1ccc(N(C)C)cc1)C(O)c1ccc(OC)cc1 (stereo not drawn),-2%,-5%,8%,5%,i,i
COc1ccc2cc(C(=O)/C=C/c3cc(OC)c(OC)c(OC)c3)ccc2c1,26µM*,21µM*,?,?,i,i
SMILES,DT40 TDP1 CPT,DT40 TDP1 no CPT,HT1080NT lethal,HT1080 IDH1KD tx,KB-V1 cytotox,KB-3-1 tox
COC(=O)CN(C#N)c1nc(NC(C)C)nc(NC(C)C)n1,-13%,-8%,0%,0%,i,i
Cc1ccsc1CN(C)CC(=O)Nc1ccccc1C(=O)NC1CC1,12%,0%,-1%,7%,i,i
COc1ccc(-c2nc3cc(C)c(Br)c(C)n3c2CC2CCCCC2)cc1OC,2%,?,?,?,i,i
CC(C)(C)OC(=O)C(Cc1ccc(OC(C)(C)C)cc1)NC(=O)CNC(=O)OCc1ccccc1 (stereo not drawn),16µM*,12µM*,0%,-14%,2.9µM*,?
Cc1cccc2sc(N(CCCN(C)C)C(=O)c3cc4ccccc4oc3=O)nc12,23µM*,?,-15%,-21%,i,i
O=c1c2ccccc2nc2sc3ccccc3n12,?,13µM*,-25%,-19%,i,i
O=C(Nc1cn(-c2ccccc2)nc1-c1ccc(F)cc1)c1ccccc1,21µM*,18µM*,0%,1%,16µM*,i
CS(=O)(=O)N(CC(=O)Nc1ccccc1Cl)c1ccc(Cl)cc1,-15%,-25%,-23%,-11%,?,i
O=C(CNC(=O)c1cccs1)N/N=C/c1c[nH]c2ccccc12,?,?,1%,-2%,i,i
CCN1CCN(c2nnc(-c3ccccc3)c3ccccc23)CC1,-2%,12%,5%,2%,?,i
O=C(CSc1nc2ccccc2c(=O)n1-c1ccccc1)NCc1ccco1,-28%,?,-3%,1%[9.24 µM],13µM*,?
CC[N+](C)(C)CCN(Cc1ccc(Cl)cc1)c1ccccn1,18µM*,9.2µM*,-15%,-4%,i,i
O=C(NCC1COc2ccccc2O1)C1CCN(S(=O)(=O)c2ccccc2)CC1 (stereo not drawn),-21%,-19%,19%,?,i,i
COc1ccc(C2SCC(=O)N2CC23CC4CC(CC(C4)C2)C3)cc1 (stereo not drawn),?,-24%,3%,5%,i,i
O=C(Nc1ccc(Cl)c(S(=O)(=O)N2CCCCC2)c1)c1cccnc1,18µM*,?,-12%,-12%,i,i
COc1ccccc1N1CCN(c2nnc(-c3ccc(F)cc3)c3ccccc23)CC1,?,21µM*,15%,17%,i,?
Cc1ccccc1CN1C(=O)C(C)S/C1=N/N=C/c1ccco1 (stereo not drawn),-12%,?,-29%,-30%,i,i
